The text below walks through data of PubChem BioAssay AID1376 (SRMLSC, 2008).

SMILES strings stand for the structures. Among all 220,000 compounds or so, about 530 (0.24%) were called active. Many of the other results were omitted from the sample, so actives are more common in it than they were. Potency and affinity values are given separately. A number with no mark means an inactive call. No stated cut-off is given here; in the data, active means inhibition above about 13%; inconclusive means no clear call, values can overlap the other calls; inactive means below that.

Sequence of Bifunctional protein GlmU (Mycobacterium tuberculosis (strain ATCC 25618 / H37Rv)) (P9WMN3 whole entry, looked up): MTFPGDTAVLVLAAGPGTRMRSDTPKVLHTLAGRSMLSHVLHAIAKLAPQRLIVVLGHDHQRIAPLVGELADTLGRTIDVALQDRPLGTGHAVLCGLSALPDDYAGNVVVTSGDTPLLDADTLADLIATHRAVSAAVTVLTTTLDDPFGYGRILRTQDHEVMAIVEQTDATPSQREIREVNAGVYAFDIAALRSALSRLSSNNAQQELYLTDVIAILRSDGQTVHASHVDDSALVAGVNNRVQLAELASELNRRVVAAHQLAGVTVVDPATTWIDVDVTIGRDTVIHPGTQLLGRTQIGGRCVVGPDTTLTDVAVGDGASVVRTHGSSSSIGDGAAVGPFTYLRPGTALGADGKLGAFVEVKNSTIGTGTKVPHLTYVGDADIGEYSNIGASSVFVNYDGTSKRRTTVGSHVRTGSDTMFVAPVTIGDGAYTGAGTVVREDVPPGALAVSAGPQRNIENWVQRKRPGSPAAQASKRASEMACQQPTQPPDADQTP

This assay concerns the target Bifunctional protein GlmU (Mycobacterium tuberculosis (strain ATCC 25618 / H37Rv)) (UniProt P9WMN3). The assay can be described thus: inhibition of mycobacterial GlmU enzyme – biochemical, glucosamine-1-phosphate acetyltransferase (AID 1376).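 Further: 0% = complete reaction with vehicle and 100% = reaction without substrate.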 The following applies: M. tuberculosis GlmU acetyltransferase enzyme assay; active compounds read high;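 tested at 30 µM in the primary screen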.
Usually inhibition stands for the change of the read-out against control, counted positive when it falls. For `Cc1cc(C)nc(NN=C2CCCC2)n1`, the inhibition is -4.71%.
Then `COc1ccc(C(=O)Nc2ccc(N3CCCC3)cc2)cc1`, with 13.4% (active).
As for `Nn1c(Cc2ccc(F)cc2)n[nH]c1=S`, the inhibition was -2.75%.
As to `C=CCOc1c(CNc2ccc(C(=O)O)cc2)cccc1OCC`, the inhibition is -3.36%.
In the case of `COC(=O)c1ccc(S(=O)(=O)N2CCN(C)CC2)n1C` it was -8.72%; in that of `N#C/C(=C/c1cccn1-c1cccc(C(=O)O)c1)c1ccc(Cl)cc1`, 7.87%.
In the case of `COC(C[C@@H]1O[C@@H]1C(=O)[C@@H](C)OCc1ccccc1)OC` it was 14.7% (active); in that of `CCCNc1nc(C)nc2c1cnn2CCc1ccccc1`, 1.42%; in that of `Cc1ccc(C)c(C2=CSC3=NS(=O)(=O)CCN23)c1`, 14.7% (active).
On to `Cc1onc(-c2ccccc2Cl)c1C(=O)N1CCN=C1SCc1cccnc1`, for which the inhibition is 27.2% (active).
In the case of `O=C(O)C1Nc2c(O)cccc2C2C=CCC12` (stereo not drawn) it was 33.7% (active); in that of `Cc1cccc(Sc2c([N+](=O)[O-])ncn2C)c1`, 4.72%.
Then `CCNC1=C(Cl)C(=O)c2ccccc2C1=O`, with -3.8%; and `COc1ccc(C(=O)NC(=S)NC(C)(C)C)cc1Br`, with -2.26%; and `CC1CN(c2ccc([N+](=O)[O-])c(NCCOc3ccccc3)c2)CCN1` (stereo not drawn), with 1.45%.
`O=C(NCc1ccccc1)c1ccc2c(=O)[nH]c3c(C(=O)NCC4CCCO4)sc(=S)n3c2c1` (stereo not drawn): the inhibition was 4.19%.
In the case of `Cc1nnc(SCC(=O)N(C)CC(=O)Nc2ccc(F)cc2)n1Cc1ccccc1` it was -4.08%; in that of `Cc1ccc(C(=O)OC2OC(=O)C(Cl)=C2N2CCOCC2)cc1` (stereo not drawn), 7.25%; in that of `O=[N+]([O-])c1cc(CN(CCO)CCO)ccc1O`, 1.38%.
As for `CCCC(=O)Nc1cc(C(=O)O)ccc1S(=O)(=O)c1ccc(Cl)cc1`, the inhibition was 0.49%.
Then `Cc1[nH]c2ccccc2c1C(=O)CSc1nc2ccccc2[nH]1`, with 2.48%; and `COc1ccc(NC(=O)/C(Cl)=C(/Cl)S(=O)Cc2ccc(Cl)cc2)cn1` (stereo not drawn), with 11.8%; and `Cn1c(SCC(N)=O)nnc1C1CCN(C(=O)NCc2ccccc2)CC1`, with 2.81%.
With `N#Cc1nc(Cc2cccc3ccccc23)oc1N1CCC(C(N)=O)CC1`, the inhibition was 1.98%.
Consider `CCOc1ccc(NS(=O)(=O)c2ccc3[nH]c(=O)cc(C(=O)O)c3c2)cc1`, for which the inhibition is 5.18%.
In the case of `C/C(=N\O)c1cc(Cl)cc(Cl)c1O`, the inhibition is -5.49%.
Then `Cc1ccc(-n2c(SCC(=O)NC3CCS(=O)(=O)C3)nc3ccccc3c2=O)cc1` (stereo not drawn), with -6.07%; and `NC(=O)[C@H]1CC2(CC(c3cccc(NC(=O)CC(c4ccccc4)c4ccccc4)c3)=NO2)CN1C(=O)CC(c1ccccc1)c1ccccc1` (stereo partly drawn), with 2.76%; and `CCc1ccccc1NC(=O)c1cccc(NC(=O)/C=C/c2ccco2)c1`, with -2.87%.
In the case of `OCCC1CN(CC(c2ccccc2)c2ccccc2)CCN1C1CCCC1` (stereo not drawn) it was -0.28%; in that of `Cc1noc(NS(=O)(=O)c2ccc(N/C=C\C(=O)c3cccs3)cc2)c1C`, 13.3% (active); in that of `Cc1noc(NS(=O)(=O)c2ccc(N/C=C\C(=O)c3ccccc3)cc2)c1C`, 1.37%.
Then `O=C(COC(=O)c1c[nH]c(=O)[nH]c1=O)NCc1ccccc1`, with 13.3% (active); and `Cc1ccc(C)n1-c1sc2c(c1C(=O)O)CCCC2`, with 11.2%; and `C=CCOc1ccc(/C(O)=C2/C(=O)C(=O)N(CCCn3ccnc3)C2c2ccco2)cc1` (stereo not drawn), with 5.54%.
Regarding `O=C1CN(c2ccc(Cl)cc2)C(=O)CN1NC(=S)Nc1ccc(Cl)cc1`, the inhibition is -0.02%.
As to `O=c1[nH][nH]c2c(N=Cc3ccccc3O)ccc(F)c12`, the inhibition is 28.6% (active).
Consider `O=C(NN1C(=O)/C(=C/C=C/c2ccco2)SC1=S)c1ccncc1`, for which the inhibition is 10.6%.
Then `Cc1oc2c(O)c(O)ccc2c(=O)c1-c1cnn(-c2ccccc2)c1`, with 15% (active); and `Cc1ccc([N+](=O)[O-])cc1S(=O)(=O)Nc1ccccn1`, with 12.5%.
In the case of `Cc1cccc(NC(=O)CN2C(=O)N/C(=C\c3cccn3-c3cccc(C(=O)O)c3)C2=O)c1` it was -2.01%.
In the case of `O=C1NN(c2ccc(Cl)cc2)C(=O)/C1=C\c1ccc(-c2cccc(C(=O)O)c2)o1` it was 30.9% (active).
In the case of `Cc1nn(CCCC(=O)Nc2sc3c(c2C#N)CCC3)c(C)c1[N+](=O)[O-]`, the inhibition is -0.77%.
Then `CCOC(=O)Cc1c(C)[nH]n(-c2ccccc2)c1=O`, with 0.6%.
Take `CCCSC1=N/C(=C\c2ccsc2)C(=O)S1`: the inhibition was -1.15%.
As for `COc1ccc(CCNC(=O)c2ccc3ccccc3n2)cc1OC`, the inhibition is 1.59%.
Then `CC(C)(C)c1ccc(S(=O)(=O)Nc2ccc(Cc3ccncc3)cc2)cc1`, with 0.43%; and `COc1cc(C2C=C(c3cccs3)Nc3ncnn32)cc(OC)c1OC` (stereo not drawn), with -2.57%.
In the case of `CC(=O)N1CCC(Nc2ccc(C)cc2)CC1` it was 14% (active).
In the case of `CCOC(=O)C1C(=O)NC(SCC(=O)OC)=C(C#N)C1c1ccccc1OCC` (stereo not drawn) it was -2.95%; in that of `O=C(CSc1nnc(-c2ccccc2Cl)n1Cc1ccco1)Nc1ccc2c(c1)OCCO2`, -6.82%.
Turning to `C=CC1CN2CCC1CC2c1[nH]c2ccccc2c1CCO` (stereo not drawn), the inhibition is -1.33%.
For the compound `COC(=O)c1cc(Cl)nc2ccccc12`, the inhibition was 5.71%.
Then `Cc1cc(N2CCN(Cc3nc(-c4ccc(F)cc4)oc3C)CC2)cc(C)n1`, with -0.06%; and `COc1ccc(CN2C(=O)/C(=C/c3ccc(-c4ccc(Cl)c(C(=O)O)c4)o3)SC2=S)cc1`, with 9.33%; and `COc1ccc2c(OC)cc(-c3ccccc3)nc2c1`, with 3.08%.
As to `Cc1cccc(OCCNC(=O)c2ncn[nH]2)c1`, the inhibition was 1.93%.
Then `COc1ccc(N2C(=O)CC(N(C)CCc3ccc(OC)c(OC)c3)C2=O)cc1` (stereo not drawn), with -4.91%.
Then `O=C(CSc1nc2ccccc2[nH]1)Nc1ccccc1N1CCOCC1`, with 2.16%; and `Cc1cccc(-n2c(C)cc(/C=C3/C(=N)N4C(c5ccccc5)=CSC4=NC3=O)c2C)c1`, with 1.75%; and `Cc1ccc(-n2nc3c(c2NC(=O)c2cccs2)CSC3)cc1`, with 19.6% (active).
Consider `N#Cc1c(N2CCCC2)nc(N)c2c(N)nc(N3CCCC3)cc12`, for which the inhibition is -6.67%.
In the case of `N#Cc1c(-n2cccc2)cccc1-n1cccc1` it was 9.31%.
For the compound `CCn1c2ccccc2c2cc(/C=N/n3c(-c4cc(C)[nH]n4)n[nH]c3=S)ccc21`, the inhibition was 2.92%.
In the case of `S=c1[nH]nc(COc2ccc3ccccc3c2)o1` it was 3.96%; in that of `CN(C)c1cc(Nc2ccc(O)cc2)c([N+](=O)[O-])c2nonc12`, 0.57%; in that of `Cc1noc(C)c1C(=O)N1CCc2ccccc21`, 12.9% (active).
In the case of `Cc1cc(C)c2c(=O)n(CC(=O)Nc3cccc(F)c3)sc2n1` it was 9.3%.
For the compound `COc1ccc(OCc2nnc(SCC(=O)NNC(=O)c3ccc(C)cc3)n2C)cc1`, the inhibition was 0.34%.
Regarding `Cc1cc(O)c2c(c1)C(=O)c1cc(O)cc(O)c1C2=O`, the inhibition is -2.62%.
In the case of `Nc1cc(C(=O)O)ccc1Nc1ccccc1`, the inhibition is -4.84%.
Then `COc1ccc2c(c1)c(C(=O)CN1CCOCC1)c(C)n2C`, with 5.7%; and `CC1=C(C(=O)Nc2ccccn2)C(c2ccc(Cl)cc2)NC(=S)N1` (stereo not drawn), with 2.47%.
Then `CCOC(=O)COc1cnc2ccccc2n1`, with 1.75%; and `Cc1cc(/C=C2\SC(=S)NC2=O)c(C)[nH]1`, with 13.5% (active); and `Cc1ccccc1CN1C(=O)c2ccccc2Sc2ccc(C(=O)O)cc21`, with -2.8%.
Then `COc1ccc(OCC(O)Cn2c(Br)nc3c2c(=O)[nH]c(=O)n3C)cc1` (stereo not drawn), with -0.99%; and `CSC1=NSC2=NC(=O)/C(=C\c3coc4ccccc4c3=O)C(=N)N12`, with 7.97%.
With `COC(=O)CCC(=O)NC(=S)Nc1ccccc1F`, the inhibition was -2.07%.
Regarding `CC1(C)CC(=O)C2=C(C1)N(CCN1CCOCC1)C1=C(C(=O)CC(C)(C)C1)C2c1ccc(Cl)c([N+](=O)[O-])c1`, the inhibition was 4.94%.
Regarding `CCCCOc1ccc(C(=O)N2CC(C)OC(C)C2)cc1` (stereo not drawn), the inhibition is 6.38%.
In the case of `O=C(O)c1cc(S(=O)(=O)Nc2ccc(N3CCCCC3)cc2)ccc1Cl` it was 14.1% (active); in that of `N#Cc1cccc(C#N)c1N1CCC(C#N)CC1`, -4.3%; in that of `O=C(CN1CCC(NC(=O)Cc2ccccc2)CC1)Nc1cccc2ccccc12`, 4.11%.
In the case of `Cn1cc(/C=N/NC(=O)c2cc3cc(Br)ccc3o2)c2ccccc21` it was -2.19%; in that of `CCOc1ccc(NC(=O)C2=C(C)C(=O)OC23CCC(C)CC3)cc1` (stereo not drawn), 3.82%.
In the case of `O=[N+]([O-])c1c(N2CCN(CCO)CC2)nc2ccccn12` it was 15.2% (active).
As to `Cc1cccc(C2C3=C(Nc4[nH]n(-c5ccccc5)c(=O)c42)c2ccccc2C3=O)c1` (stereo not drawn), the inhibition is 14.6% (active).
Then `CCOC(=O)c1cnc2c(c(C)nn2C)c1Oc1ccccc1F`, with 3.91%; and `Cc1cccc(C)c1N1CCN(C(=O)N2CCOCC2)CC1`, with 1.63%.
Then `Cc1ccc(N=C2NC(=O)/C(=C/C=C/c3ccco3)S2)cc1`, with 4.9%.
Then `CN(C)S(=O)(=O)c1ccc(=S)[nH]c1`, with 1.27%; and `N#Cc1cc(N)ccc1-n1cccc1`, with 13.7% (active); and `CC(C)(C)NCC(O)COc1ccc(Br)cc1` (stereo not drawn), with -5.25%.
`Cn1nccc1NC(=O)c1nccnc1C(=O)O`: the inhibition was -4.84%.
Regarding `CC(C)S(=O)(=O)C1=NSC2=NC(=O)/C(=C\c3ccc(-c4ccccc4)o3)C(=N)N21`, the inhibition was 4.83%.
In the case of `O=S1(=O)CCN(Cc2cccc(Cl)c2)CC1` it was -7.45%; in that of `O=C(/C=C/c1ccco1)Nc1ccccc1C(=O)O`, 15% (active).
On to `COc1ccc(CCn2c3c(c(=O)[nH]c2=O)C(NC(=O)c2cccs2)(C(F)(F)F)C(=O)N3)cc1OC` (stereo not drawn), for which the inhibition is 13.3% (active).
With `CN(C)S(=O)(=O)c1cccc(NC(=O)NCCCl)c1`, the inhibition was 8%.
Regarding `C=CCn1c(-c2c(C)nc3cc(C)ccn23)n[nH]c1=S`, the inhibition is 0.98%.
Then `Cc1c(NC(=O)c2ccc3c(c2)C(=O)N(Cc2ccco2)C3=O)cccc1C(=O)O`, with -0.73%; and `Cc1cc([N+](=O)[O-])nn1CCCC(=O)Nc1c(C)n(C)n(-c2ccccc2)c1=O`, with -7.37%.
